Experimental data taken from publication PMC4336329 (PLoS ONE, 2015).
The whole screen tested about 310,000 compounds, of which about 14,000 (4.5%) showed an effect of 50% or more. The effect is printed as a negative number. The list comes from a sample in which strong results are over-represented; it also holds similar structures and randomly drawn compounds.

Target: human ether-à-go-go-related gene (hERG) potassium channel (human, UniProt Q12809)
Assay: primary screen, population patch clamp on CHO cells stably expressing hERG; higher = less effect of the substance
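Note: peak tail current of the secondary pulse compared with the same well before compound.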

Chain of human ether-à-go-go-related gene (hERG) potassium channel (Q12809 whole entry, looked up): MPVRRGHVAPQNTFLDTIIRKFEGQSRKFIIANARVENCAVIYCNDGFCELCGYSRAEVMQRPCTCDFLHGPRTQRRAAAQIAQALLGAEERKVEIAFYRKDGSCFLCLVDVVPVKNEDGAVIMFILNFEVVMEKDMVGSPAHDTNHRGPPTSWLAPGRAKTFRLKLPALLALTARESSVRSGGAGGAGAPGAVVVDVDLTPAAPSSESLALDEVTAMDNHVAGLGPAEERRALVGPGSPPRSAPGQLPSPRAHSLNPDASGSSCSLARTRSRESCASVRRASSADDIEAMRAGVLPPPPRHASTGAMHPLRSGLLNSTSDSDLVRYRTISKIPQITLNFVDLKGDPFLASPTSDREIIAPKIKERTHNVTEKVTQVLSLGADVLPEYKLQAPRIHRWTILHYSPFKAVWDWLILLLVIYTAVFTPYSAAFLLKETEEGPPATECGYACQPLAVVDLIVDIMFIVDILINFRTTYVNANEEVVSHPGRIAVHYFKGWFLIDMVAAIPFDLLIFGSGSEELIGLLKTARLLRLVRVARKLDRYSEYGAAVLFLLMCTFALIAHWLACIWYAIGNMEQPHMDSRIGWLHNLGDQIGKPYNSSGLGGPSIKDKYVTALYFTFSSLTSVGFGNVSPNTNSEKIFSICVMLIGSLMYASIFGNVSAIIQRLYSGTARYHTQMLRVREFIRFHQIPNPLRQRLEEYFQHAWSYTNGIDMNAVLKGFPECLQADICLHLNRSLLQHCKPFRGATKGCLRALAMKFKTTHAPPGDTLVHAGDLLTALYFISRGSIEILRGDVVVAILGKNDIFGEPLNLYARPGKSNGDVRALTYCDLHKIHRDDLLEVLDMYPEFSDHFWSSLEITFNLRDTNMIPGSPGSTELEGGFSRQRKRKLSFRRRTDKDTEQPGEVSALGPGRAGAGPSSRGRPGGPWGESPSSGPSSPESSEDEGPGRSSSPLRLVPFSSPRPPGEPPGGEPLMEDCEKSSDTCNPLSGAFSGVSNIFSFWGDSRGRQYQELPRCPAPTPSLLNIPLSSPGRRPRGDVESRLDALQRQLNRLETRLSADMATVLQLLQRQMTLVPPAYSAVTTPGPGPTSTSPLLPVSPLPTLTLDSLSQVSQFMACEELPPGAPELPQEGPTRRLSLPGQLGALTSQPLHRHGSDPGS

SMILES	hERG current change (%, negative = inhibition) at 10uM [%]
Cc1ccc(NC(=O)CCc2nnc(SCC(=O)Nc3ccccc3C)n2C)cc1Cl	14.5
NC(N)=N/N=C/c1cn(-c2ccccc2)nc1-c1cccs1.O=[N+]([O-])O	-62.1
Cc1nn(Cc2ccc(Cl)cc2)c(C)c1NC(=O)Cn1nc([N+](=O)[O-])c(Cl)c1C	2.42
CCN(CC(=O)Nc1ccccc1OC)C(=O)c1ccccc1Sc1ccccc1C#N	8.48
COc1cccc(CNn2c(-c3cccc(C)c3)nc3ccccc3c2=O)c1	-9.77
Cc1ccc(NC(=O)NCCN2CCN(C(=O)Nc3ccc(C)cc3)CC2)cc1	-36.4
CC(=O)Nc1c2c(nn1-c1ccccc1C)CS(=O)C2 (stereo not shown)	18.7
CNC(=O)C(Sc1nc(C)nc2c1oc1ccccc12)C(C)=O (stereo not shown)	2.63
Cc1cccc(N2CCN(C(=O)c3ccncc3)CC2)c1C	-37
CC(C)(Oc1ccc(Cl)cc1)C(=O)NCCN1C(=O)S/C(=C/c2cccnc2)C1=O	-62.9
CCOC(=O)N1CCC(N2C(=O)c3ccccc3C2Nc2cc(C(=O)OC)cc(C(=O)OC)c2)CC1 (stereo not shown)	-17.5
O=C(Cn1c(C(=O)N2CCc3ccccc3C2)cc2sccc21)c1ccccc1	4.01
CCCNC(=O)N1CCC(C(=O)c2cccc(F)c2)CC1	-10.9
O=C(COc1ccc(CO)cc1)Nc1ccc(F)cc1	0.156
COc1ccc(C(=O)c2oc3ccccc3c2NC(C)=O)cc1	0.829
Cc1ccc(CNC(=O)Cn2cccc2C(=O)c2ccccc2)cc1	1.89
O=C(CN1CCN(S(=O)(=O)c2ccc(Cl)cc2)CC1)Nc1ccc(F)cc1F	-78.3
N#Cc1nccnc1N1CCN(C(=O)Nc2ccccc2)CC1	5.22
CC(C)Cc1nnc(NC(=O)CN2C(=O)NC3(CC(C)CC(C)(C)C3)C2=O)s1 (stereo not shown)	-20.5
CCN(CC(=O)Nc1ccc(OC)cc1)C(=O)c1cc(-c2cccs2)nn1-c1ccccc1	-15.4
COc1ccccc1CNC(=O)CCNC(=O)C1CCN(S(=O)(=O)c2ccccc2)CC1	-7.65
CN1CCN(C(=O)c2cccc(S(=O)(=O)N3CCCCC3)c2)CC1	-7.44

SMILES	hERG current change (%, negative = inhibition) at 10uM [%]
CCc1ccccc1NC(=O)c1ccc(-c2csc(C)n2)cc1	-12.4
CCN1C(=O)C(CC(=O)NCCc2ccccc2)N(NC(=O)c2cccnc2)C1=S (stereo not shown)	-21.1
CCCCOC(=O)Cn1c(=O)c2c(nc3n2CCCCN3c2ccc(C)cc2)n(C)c1=O	-52.8
Cc1ccn2c(=O)nc(SCC(=O)N3N=C(c4cccs4)CC3c3ccc(F)cc3)nc2c1 (stereo not shown)	-65
COC(=O)C1C(O)=C(C(C)=N)C(=O)CC1(C)C (stereo not shown)	22.9
NS(=O)(=O)c1ccc(OC(=O)CNC(=O)OCc2ccccc2)cc1	11
CCc1nn(CC(=O)NCCC2=CCCCC2)c(=O)c2cc3cc(F)ccc3n12	15.7
O=C(Nc1cccc(Cl)c1)c1ccc(NCCCN2CCOCC2)c([N+](=O)[O-])c1	-37.9
O=C(c1cc(-c2ccco2)nc2ccccc12)N1CCN(Cc2ccccc2)CC1	-42.8
NC(=O)c1ccc(N=Cc2ccc([N+](=O)[O-])s2)cc1	8.6
Cc1cc(C)c2cc(C(=O)N3CCC(N4CCCCC4)CC3)[nH]c2c1	-69.2
CC(C)(C)n1nc2c(c1NC(=O)c1ccccc1F)CS(=O)C2 (stereo not shown)	15.6
Cc1ccc(C(=O)COC(=O)CNC(=O)c2ccc(Br)o2)cc1[N+](=O)[O-]	4.86
CNc1oc(C)nc1S(=O)(=O)c1ccc(C)cc1	10.6
Cc1ccc(N2CC(C(=O)N3CCc4ccccc4C3)CC2=O)cc1 (stereo not shown)	-44.5
Cc1nnc(SCC(=O)N2c3ccccc3CC2C)s1 (stereo not shown)	-54.2
O=c1c2ccccc2c(C=NCCCN2CCOCC2)c(O)n1Cc1ccccc1	-47.7
CCOC(=O)C1CCN(CCC(=O)Nc2ccc(Br)cc2)CC1	-63.5
O=C(/C=C/c1ccc(Cl)cc1)NCCCN1CCOCC1	-71
NC(=O)NC(=O)C(c1ccccc1)N1CCN(S(=O)(=O)Cc2ccccc2)CC1 (stereo not shown)	-18.9
O=C(Nc1ccccc1N1CCCC1)c1ccc(F)c(S(=O)(=O)N2CCOCC2)c1	-22.5
O=C(NC(=S)NC1CCCCC1)c1ccccc1	1.5

SMILES	hERG current change (%, negative = inhibition) at 10uM [%]
COc1ccc(OC)c(S(=O)(=O)N2CCC(c3nc4ccccc4[nH]3)CC2)c1	-55.7
Cc1ccc(S(=O)(=O)N(C)C)cc1NC(=O)C1CCC1	12.2
O=C(NCCc1ccco1)C(=O)NCC1OCCCN1S(=O)(=O)c1cc(F)ccc1F (stereo not shown)	-8.36
CCS(=O)(=O)N1CCN(Cc2ccncc2)CC1.O=C(O)C(=O)O	13.2
Cc1nn2c(NCCOCCO)c3c(nc2c1-c1ccccc1)CCC3	-50.2
COCCNC(=O)COc1ccc(Br)cc1Cl	10.4
CCOc1ccc(N2CC(C(=O)N3CCN(c4ccccn4)CC3)CC2=O)cc1 (stereo not shown)	-59
COc1ccc(S(=O)(=O)N2N=C(c3ccc(NS(C)(=O)=O)cc3)CC2c2ccco2)cc1 (stereo not shown)	-74.2
CCOC(=O)C1CCCN(Cc2nc3ccc([N+](=O)[O-])cc3c(=O)n2-c2ccc(OC)cc2OC)C1 (stereo not shown)	-28.9
CCn1c(SCC(=O)N2CCCCC2)nc(O)cc1=O	-7.46
CC[N+](CC)(CC#Cc1ccccc1)CC#Cc1ccccc1.[Br-]	-69.8
CCC(C)C1Nc2ccc(C(=O)NCCc3ccc(OC)c(OC)c3)cc2NC1=O (stereo not shown)	20.4
Cc1ccc(C(=O)NC2CCN(S(=O)(=O)c3ccc(F)cc3)CC2)cc1	11.6
C=CCc1ccc(OCCCCNC(C)CC)c(OC)c1.O=C(O)C(=O)O (stereo not shown)	-39.3
Cc1ccccc1-n1cnc2cc(NCc3cccs3)ccc21	-31
Cc1cc(C)cc(NC(=O)C(OC(=O)c2ccc(NC(=O)CC#N)cc2)c2ccccc2)c1 (stereo not shown)	-6.68
C/C(N)=C(/C#N)C(=O)CSc1nc2cc(Cl)ccc2c(=O)n1Cc1ccco1	16.8
COc1cc(/C=C/c2[nH]c(=O)[nH]c(=O)c2[N+](=O)[O-])cc(OC)c1O	7.26
CCOC(=O)c1[nH]c(C)c(C(=O)OCC(=O)N(C)C2CCS(=O)(=O)C2)c1C (stereo not shown)	29
Cc1nc2nc(C)c(CCC(=O)N3CCN(c4ccccc4)CC3)c(C)n2n1	-56.2
